Records with an inconclusive call do not appear. Entries that show only a call come without a potency. The source made the active and inactive calls. The call rests on the fitted dose curve; in most records, active means well fitted curve in the direction sought with a large enough effect; inconclusive means small, poorly fitted or top-dose-only effect, or another doubt; inactive means no such curve, though single readings can be large; an effect the other way counts as inactive or inconclusive.

Potency data for 15 compounds are collected here from PubChem BioAssay (NCATS).

Test [1] has as its target Aldehyde dehydrogenase, mitochondrial (Homo sapiens) (UniProt P05091). The test is described as follows: qHTS for Inhibitors of the Aldehyde Dehydrogenase Family (ALDH2) Primary screen (AID 2061308). Further: nearly all actives have a fitted effect of over 55% in size.
The target of test [2] is Retinaldehyde dehydrogenase 3 (Homo sapiens) (UniProt P47895). The test is described as follows: qHTS for Inhibitors of the Aldehyde Dehydrogenase Family (ALDH1A3) Primary screen (AID 2061315).

`COc1ccc(-c2nc3ccc(Cl)cc3c(=O)n2Cc2ccccc2)cc1COc1ccc(NC(C)=O)cc1`: the Potency entry in test [1] and in test [2] was “inactive” each time.
`Cc1cc(C)nc(NC(=S)N2CCN(c3ccc(Cl)cc3F)CC2)c1`: the Potency result in test [1] and in test [2] was “inactive” each time.
With `Cc1ccc(Cn2ncc3c4sc(C)cc4n(C)c3c2=O)c(C)c1`, the Potency result in test [1] and in test [2] was “inactive” each time.
As to `Cc1ccccc1-c1csc2ncnc(Sc3nnnn3C)c12`, the Potency result in test [1] and in test [2] was “inactive” in each case.
Turning to `CCc1ccc(NC(=O)c2cnn3c(C)cc(-c4ccccc4)nc23)cc1`, the Potency result in test [1] and in test [2] was “inactive” in each case.
On to `COc1cc2ncnc(N(C)Cc3cccs3)c2cc1-c1ccc2c(c1)OCO2`, for which the Potency result in test [1] and in test [2] was “inactive” in each case.
For `N[C@H]1CCN(c2cnc3c(O)ccc(C(=O)O)c3c2)C1`, the Potency entry in test [1] and in test [2] was “inactive” throughout.
As for `COc1ccccc1-c1nnc2n1N=C(c1c(OC)cccc1OC)CS2`, the Potency entry in test [1] and in test [2] was “inactive” in each case.
`Cc1ccc(-c2ccc(=O)n(CC(=O)NCCCc3ccccn3)n2)cc1`: the Potency result in test [1] and in test [2] was “inactive” in each case.
For `COc1ccc(Nc2nn3c(=O)c4ccccc4nc3s2)cc1`, the Potency result in test [1] and in test [2] was “inactive” throughout.
For the compound `CC(O)C(O)/C=C/C=C/C(=O)O[C@@H]1C=C(C(=O)O)[C@](O)(CO)[C@@]2(C)CCCC(C)(C)[C@H]12` (stereo not given in full), the Potency entry in test [1] and in test [2] was “inactive” each time.
As to `Cc1cc(C)nc(NC(=S)N2CCN(c3ccc(Cl)c(C(F)(F)F)c3)CC2)c1`, the Potency result in test [1] and in test [2] was “inactive” throughout.
As to `Oc1cc(-c2ccncc2)cc2cccnc12`, the Potency entry in test [1] and in test [2] was “inactive” each time.
With `O=C(O)c1ccc(-c2ccc3ncnc(NCc4nccs4)c3c2)o1`, the Potency entry in test [1] and in test [2] was “inactive” in each case.
On to `COc1c(Cl)cccc1NC(=O)c1c(NC(=O)Cc2ccccc2)sc2c1CCCC2`, for which the Potency result in test [1] and in test [2] was “inactive” each time.
